In all, about 350,000 compounds went through this assay and about 6,000 (1.7%) were called active. Another 5% or so got no clear call; they are omitted. The full list was thinned out, with actives kept by preference. Unmarked numbers belong to inactive results. Rule as the data show it: active = CPE inhibition above about 20% (passing the limit was not always enough); inconclusive = no clear call, values can overlap the other calls; tested in BHK-21 cells.
assay: protection of cells from dengue 2 killing – plate reader, single concentration, primary screen (AID 651640); conditions: DENV2-infected cells, cytopathic effect rescue, at 9.99 µM, hits give high values;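 also: 0% = median of neutral control wells and 100% = median of positive control wells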

| SMILES | CPE inhibition |
| --- | --- |
| CNC[C@@H]1Oc2cc(C#Cc3ccc(F)cc3)ccc2S(=O)(=O)N([C@@H](C)CO)C[C@H]1C | 7.09% |
| CC(C)CNc1cccc2c1S(=O)(=O)N[C@H](C)CO2 | 2.95% |
| CO[C@H]1CN(C)C(=O)c2cc(NC(=O)C3CC3)ccc2OC[C@@H](C)NC[C@H]1C | -4.67% |
| Cc1ccc(S(=O)(=O)Nc2ccc3c(c2)C(=O)N([C@@H](C)CO)C[C@H](C)[C@@H](CN(C)C(=O)Nc2ccc(F)cc2)OCCCC[C@H](C)O3)cc1 | 0.458% |
| Cc1cccc(S(=O)(=O)N2C[C@@H](O)COC[C@H]3O[C@H](CC(=O)N4CCN(C)CC4)CC[C@@H]32)c1 | 0.654% |
| C[C@@H]1CN([C@H](C)CO)C(=O)Cc2cc(NC(=O)Nc3cccc4ccccc34)ccc2O[C@@H]1CN(C)Cc1ccc(C(F)(F)F)cc1 | 20.3% (active) |
| Cc1noc(C)c1NC(=O)N(C)C[C@@H]1OCCCC[C@H](C)Oc2ccc(NC(=O)NC3CCCCC3)cc2C(=O)N([C@H](C)CO)C[C@@H]1C | -0.006% |
| C[C@H]1CN([C@@H](C)CO)C(=O)c2cc(-c3ccccc3F)cnc2O[C@@H]1CN(C)C | -7.94% |
| O=C(O)C[C@@H]1CC[C@H](NC(=O)CCN2CCCCC2)[C@H](CO)O1 | 20.1% (active) |
| O=C(CN1CCC(NC(=O)Nc2ccccc2)CC1)Nc1cccc([N+](=O)[O-])c1 | -9.16% |
| CO[C@@H](CN(C)C(=O)c1cnccn1)[C@H](C)CN([C@H](C)CO)S(=O)(=O)c1ccc(C)cc1 | -0.652% |
| CCCOC(=O)c1c(NC(=O)c2cnn3c2NC(c2ccccc2)CC3C(F)(F)F)sc2c1CCCC2 (centres undefined) | 84.1% (active) |
| Cc1ccc(S(=O)(=O)N(C)C[C@@H]2Oc3ccc(NC(=O)c4ccncc4)cc3CC(=O)N([C@H](C)CO)C[C@H]2C)cc1 | 20.7% (active) |
| COc1ccc(CCNC2=CC(=O)CC(C)(C)C2)cc1 | 16.6% |
| Cc1nc(N)nc(SCc2ccc([N+](=O)[O-])cc2)c1N | 5.04% |
| C[C@@H]1CN([C@@H](C)CO)S(=O)(=O)c2ccc(C#CC(C)(C)O)cc2O[C@H]1CN(C)C(=O)CN(C)C | 14.1% |
| CO[C@@H]1CN(C)C(=O)c2cc(NC(=O)C3CCOCC3)ccc2OC[C@@H](C)NC[C@@H]1C | 23.2% (active) |

| SMILES | CPE inhibition |
| --- | --- |
| C/C=C/c1ccc([C@@H]2[C@H](CO)N(C(=O)c3cnccn3)C23CN(C(C)=O)C3)cc1 | 3.48% |
| CCC(=O)N(C)C[C@@H]1Oc2cc(C#C[C@H](C)O)ccc2S(=O)(=O)N([C@H](C)CO)C[C@@H]1C | 8.89% |
| O=C(Nc1ncccc1O)c1ccc(S(=O)(=O)N2CCCC2)cc1 | -6.91% |
| C[C@@H]1CN([C@@H](C)CO)C(=O)c2cccc(NS(=O)(=O)c3ccc(F)cc3)c2O[C@H]1CN(C)S(=O)(=O)c1cccs1 | -1.22% |
| C[C@@H]1CN([C@H](C)CO)S(=O)(=O)c2ccc(C#CCC3CCCC3)cc2O[C@H]1CN(C)Cc1ccc(C(=O)O)cc1 | 41.8% (active) |
| CO[C@@H]1CN(C)C(=O)c2cc(NS(=O)(=O)c3ccc(Cl)cc3)ccc2OC[C@H](C)NC[C@@H]1C | -4.08% |
| COC(=O)[C@]12CCCCC=C1N(Cc1ccc3c(c1)OCO3)C(=O)[C@H](CC(=O)N1CCOCC1)C2 | 8.62% |
| COc1ccc(C(=O)NCCSc2ccccc2C)cc1 | -6.82% |
| C[C@@H]1CCCCO[C@H](CN(C)Cc2ccc(Cl)c(Cl)c2)[C@H](C)CN([C@@H](C)CO)C(=O)c2cc(NC(=O)CCC(F)(F)F)ccc2O1 | 2.84% |
| CCOC(=O)N1CCN(Cc2nc3cc(NC(=O)CC)ccc3n2CC)CC1 | 38.6% (active) |
| CCS(=O)(=O)N1[C@H](CO)[C@@H](c2ccccc2)C12CN(C(=O)C1CCC1)C2 | -6.37% |
| O=S(=O)(N[C@@H]1CC[C@@H](CCn2cc(-c3ccccn3)nn2)O[C@@H]1CO)c1cccc(Cl)c1 | 14.3% |
| O=C(NCc1ccccc1)C1CCN(C(=O)Cc2ccccc2)CC1 | -10.5% |
| C[C@H]1CN([C@@H](C)CO)C(=O)c2cccc(NC(=O)NC3CCCCC3)c2O[C@H]1CN(C)CC1CCCCC1 | 30.3% (active) |
| CNC[C@@H]1Oc2c(NC(=O)Nc3ccc(F)cc3)cccc2C(=O)N([C@@H](C)CO)C[C@@H]1C | 0.246% |
| COc1cccc(S(=O)(=O)N(C)C[C@@H]2Oc3ncc(-c4cccc(C(=O)N(C)C)c4)cc3C(=O)N([C@H](C)CO)C[C@@H]2C)c1 | 9.65% |
| CCO[C@H]1OC(C(=O)Nc2ccccc2)=C[C@@H](C2CC2)[C@@H]1CCCO | -12.3% |

Source: PubChem BioAssay AID651640 (Broad Institute, 2012)
